# Screens (PubChem)
# ELG1 genotoxic: genotoxicity induction in ELG1-luciferase HEK293T cells; HEK293T ELG1-luciferase reporter, luminescence, 16 h; 1.3% of 330,000 active; Potency, µM (series often up to 46 µM), hits mostly activators; note: nearly all actives have a fitted effect of over 60% in size
#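 ELG1-luciferase HEK293T cells, 2,000/well; compound pinned in; 16 hr, 37 °C, 5% CO2; ONE-Glo, 30 min RT; luminescence on CCD imager.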
# FLuc modulator: counter-screen for miR-21 project: firefly luciferase inhibitors or activators; Potency, µM (top dose mostly 57.5 µM), actives largely listed as inhibitors; 6.9% of 360,000 active; AID 588342; P08659; purified FLuc, Km substrates, luminescence inhibition; note: nearly all actives have a fitted effect of over 55% in size
# Target sequence (P08659 whole entry, looked up): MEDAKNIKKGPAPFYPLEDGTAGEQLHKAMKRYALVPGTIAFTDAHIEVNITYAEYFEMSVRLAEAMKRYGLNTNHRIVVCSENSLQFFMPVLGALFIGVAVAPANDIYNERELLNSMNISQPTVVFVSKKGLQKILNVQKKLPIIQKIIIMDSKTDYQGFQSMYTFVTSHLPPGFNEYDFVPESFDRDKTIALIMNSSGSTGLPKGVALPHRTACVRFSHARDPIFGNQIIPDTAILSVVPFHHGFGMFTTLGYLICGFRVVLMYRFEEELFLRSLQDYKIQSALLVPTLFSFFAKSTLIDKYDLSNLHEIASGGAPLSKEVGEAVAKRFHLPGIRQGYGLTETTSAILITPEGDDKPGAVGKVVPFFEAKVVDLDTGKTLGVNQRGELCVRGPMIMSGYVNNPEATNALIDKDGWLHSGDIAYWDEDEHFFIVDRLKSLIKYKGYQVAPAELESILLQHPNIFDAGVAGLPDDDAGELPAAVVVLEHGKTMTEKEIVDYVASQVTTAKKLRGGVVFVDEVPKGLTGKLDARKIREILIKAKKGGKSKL
#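 Biochemical qHTS of compounds, final roughly 60 µM downward over six points, against 10 nM purified firefly luciferase using Km concentrations of substrates (10 uM D-luciferin, 10 uM ATP) in Tris acetate pH 7.5 buffer; luminescence output.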
# Rab9 prom act: activators of Rab9 promoter; Huh7 Rab9 promoter-luciferase reporter, luminescence, 24 h; Potency, µM (doses to about 9.22 µM), most hits filed as activators; 2.8% of 320,000 active; AID 485297; note: nearly all actives have a fitted effect of over 60% in size
#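 Huh7 reporter line, Rab9 promoter upstream of luciferase. Compound exposure 24 h at 37 °C in reduced-serum medium with 10% FBS. Read-out: luminescence.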
# KinaseGlo FLuc: Kinase-Glo luciferase inhibition (counter-screen); Kinase-Glo luciferase, ATP luminescence, 8 min; Potency, µM (series often up to 38.3 µM), usual class: inhibitors; 0.28% of 200,000 active; AID 1379; note: nearly all actives have a fitted effect of over 60% in size
#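 Luminescence was the read-out, taken after 8-minute incubation at ambient temperature. Luciferase turned over luciferin with 10 uM ATP in imidazole pH 7.2 buffer containing KCl, MgCl2, Tween 20 and BSA.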
# SMN2 splice up: SMN2 splice variant enhancement | 2.8% of 210,000 active | Potency, µM (highest dose often 46.1 µM), hits mostly activators | HEK293 SMN2-luciferase splicing reporter, luminescence, 30-36 h | AID 1458; note: nearly all actives have a fitted effect of over 55% in size
#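 HEK293 cells carry an SMN2 […]–luciferase reporter in which exon 7 inclusion puts luciferase in frame. Cells were plated 10-12 h before compound addition, then incubated 30-36 h at 37C. ONE-Glo luminescence was read; sodium butyrate at 4.5 mM final served as control.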
# NPC1 promoter act: NPC1 promoter activation. Huh7 NPC1 promoter luciferase reporter, 24 h. Potency, µM (highest dose often 9.22 µM), usual class: activators. 2.4% of 320,000 active; note: nearly all actives have a fitted effect of over 60% in size
#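 Huh7 reporter cells (NPC1 promoter driving luciferase) are dosed with compound for 24 h at 37 °C, 5% CO2; luciferase detection reagent is then added and luminescence measured after 10 min at ambient temperature.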
# A number is an active result; i = inactive; ? = inconclusive; nt = no result given; [ ] = another dose, or the depositor's remark. Shown are actives, neighbours in structure and some others; about 7.5% of the full set was active somewhere. Calls come from the whole dose curve; as a rule, active = well fitted curve in the direction sought with a large enough effect; inconclusive = small, poorly fitted or top-dose-only effect, or another doubt; inactive = no such curve, though single readings can be large; an effect the other way counts as inactive or inconclusive.
SMILES,ELG1 genotoxic,FLuc modulator,Rab9 prom act,KinaseGlo FLuc,SMN2 splice up,NPC1 promoter act
COc1cccc(CNC(=O)c2nc(Cn3nc(C)c(Br)c3C)no2)c1,nt,i,nt,nt,nt,nt
Cc1nc(NS(=O)(=O)c2ccccc2)sc1C(=O)N/N=C/c1ccccc1,i,9.53µM,i,nt,nt,i
CCc1ccccc1NC(=O)c1nnn(-c2ccc(F)cc2)c1C,nt,12µM,nt,nt,i,nt
CCc1ccc(C(=O)COC(=O)c2cccnc2Cl)cc1,i,0.43µM,i,i,i,i
Cc1ccc(/C=N/NC(=O)c2cccs2)cc1[N+](=O)[O-],i,7.6µM,?,i,?,?
Cc1cc(=O)n(C(C)C(=O)NCc2ccccc2Cl)c2c1c(C)nn2-c1ccccc1 (stereo not drawn),nt,i,nt,nt,nt,nt
Cc1ccc2oc(C(=O)NC3CCS(=O)(=O)C3)c(C)c2c1 (stereo not drawn),i,i,i,nt,nt,i
COc1ccc(CNC(=O)c2cc(-c3cccs3)nc3ccccc23)c(OC)c1,nt,i,nt,nt,i,nt
CSc1ccccc1NC(=O)CSCc1ccc(C)cc1,i,i,i,i,i,i
O=C(COc1ccc(Cl)cc1)c1ccc(O)cc1O,?,8.5µM,?,nt,nt,i
CCOc1cc(/C=N/NC(=O)c2ccc(-c3csc(Nc4ccc(C)cc4)n3)cc2)ccc1OCC(=O)O,i,?,2.8µM,i,13µM,3.2µM
CSc1cccc(NC(=O)c2ccccn2)c1,?,11µM,4µM,i,?,?
CC(=O)Oc1cccc(/C=c2\sc3nc(-c4ccco4)nn3c2=O)c1,?,i,i,i,i,i
O=C(Nc1ccc(-c2cn3c(n2)SCC3)cc1)c1ccc2ccccc2n1,i,19µM,i,i,i,i
Oc1c(C(Nc2nc3ccccc3s2)c2ccco2)ccc2cccnc12 (stereo not drawn),18µM,15µM,i,i,i,i
Cc1ccccc1Cn1c2ccccc2c2cnn(CC(=O)NCC(C)c3ccccc3)c(=O)c21 (stereo not drawn),nt,i,nt,nt,i,nt
CN(C)S(=O)(=O)c1cccc(C(=O)Nc2ccc(Cl)cn2)c1,?,13µM,?,i,i,?
O=C(O)c1ccc2oc(SCC(=O)N3CCCCC3)nc2c1,?,16.9µM,2.51µM,i,12.6µM,3.55µM
CCOc1ccc(CCNC(=O)Cn2ncn3nc(-c4ccc(OC)cc4)cc3c2=O)cc1OCC,i[9.26 µM],i,i,nt,nt,i
CCS(=O)(=O)c1ccc(O)c(Nc2cc(C)nc(SC)n2)c1,nt,i,nt,nt,nt,nt
O=C(Nc1ccccc1C(=O)NCc1ccco1)Nc1cccc2ccccc12,i,i,i,i,i,i
O=C(Nc1ccc2ccccc2n1)c1ccccc1Br,?,3.38µM,3.55µM,nt,nt,?
COC(OC)c1ccnc(-c2ccc(OC(=O)c3ccccc3)cc2)n1,i,17µM,i,i,i,i
CCn1c(SCC(=O)Nc2ccccc2OC)nc2ccccc2c1=O,i,i,i,i,i,i
Cc1ccc(CN2CCN(C3CCN(C(=O)OC(C)(C)C)CC3)C(=O)C2=O)cc1,nt,i,nt,nt,nt,nt
SMILES,ELG1 genotoxic,FLuc modulator,Rab9 prom act,KinaseGlo FLuc,SMN2 splice up,NPC1 promoter act
CC(C)(C)c1ccc(C(=O)Nc2ncn[nH]2)cc1,?,9.5µM,2.5µM,i,10µM,2.2µM
Cc1ccc(-n2ncc3c(SCc4ccccn4)ncnc32)c(C)c1,i,?,?,i,1.78µM,i
O=C(COCc1cc(-c2ccc3c(c2)OCO3)on1)N1CCCCC1,?,19µM,?,nt,nt,?
C/C(=N\NC(=O)c1ccccc1O)c1cccs1,?,7.6µM,0.56µM,11µM,3.5µM,0.56µM
CC(C)Cn1c(=O)c2ccccc2n2c(CCC(=O)Nc3ccc(F)cc3)nnc12,nt,i,nt,nt,i,nt
COc1ccc(CNC(=O)c2cc3ccccc3oc2=O)cc1,i,?,i,nt,nt,i
COc1ccc(-c2cc(-c3ccc(OC)cc3)[nH]n2)cc1,?,8.5µM,?,i,i,2.8µM
Cc1cc2nc(C3CCCN(C(=S)Nc4ccccc4C)C3)[nH]c2cc1C (stereo not drawn),i,3.4µM,i,i,i,i
COc1ccc(NC(=O)CSc2ccc3nc(-c4ccccc4)cn3n2)cc1OC,nt,i,nt,nt,nt,nt
COc1c(O)ccc(/C=N\NC(=O)c2ccc3c(c2)OCO3)c1[N+](=O)[O-],i,15µM,i,nt,nt,i
COc1ccc(NC(=O)c2cccc(NC(=O)c3ccccc3)c2)cc1,i,?,?,nt,nt,?
Cc1cc2nc(-c3ccc(NC(=O)c4ccccc4F)cc3)oc2cc1C,nt,i,nt,nt,i,nt
CC1CCN(C2=NC(=O)/C(=C/c3ccccc3F)S2)CC1,9.2µM,3.38µM,i,nt,nt,?
O=c1oc(C2(O)CCCCC2)cc2ccc(-c3ccc4[nH]ccc4c3)cc12,i,nt,nt,nt,nt,nt
Cc1ccc(S(=O)(=O)N(CCc2ccccc2)CC(=O)Nc2cc(C)ccc2C)cc1,nt,i,nt,nt,nt,nt
C=CCn1c(COc2ccccc2)nnc1SCC(=O)Nc1ccc2c(c1)OCCO2,i,i,i,i,i,i
Cc1cccc(Nc2ncc3c(n2)CC(C)CC3=O)c1 (stereo not drawn),4.61µM,9.53µM,3.55µM,i,11.2µM,3.55µM
NC(=Nc1ccc(Br)cc1)c1ccccc1,?,?,i,nt,nt,i
CCn1ccc(C(=O)Oc2ccc(Cl)cc2)n1,i,7.6µM,i,i,i,i
COc1cccc(-c2cc(C(=O)NCC3CCCO3)c3cc(Br)cc(C)c3n2)c1 (stereo not drawn),?,2.7µM,i,nt,nt,i
Cc1ccc(N=C2NC(=O)/C(=C/c3cccn3C)S2)cc1C,i,?,?,nt,nt,i
CCCCn1c(O)c(N=Nc2ccccc2O)c2ccccc21,i,i,i,nt,nt,i
Cc1ccc(NC(=O)Nc2nnc(N3CCCC3)s2)c(C)c1,nt,i,nt,nt,nt,nt
COc1ccccc1CNC(=O)Cn1ncn2c(cc3sccc32)c1=O,nt,i,nt,nt,i,nt
CCN(CC)c1ccc(N=Nc2nn(C)c(C)c2[N+](=O)[O-])cc1,5.8µM,1.7µM,1.4µM,i,14µM,0.79µM
SMILES,ELG1 genotoxic,FLuc modulator,Rab9 prom act,KinaseGlo FLuc,SMN2 splice up,NPC1 promoter act
COC(=O)c1ccc(-c2cc(C(=O)O)c3cc4c(cc3n2)OCCO4)cc1,?,4.8µM,i,i,i,i
Nc1cc(C(=O)OCC(=O)c2ccc(CC(=O)N3CCOCC3)s2)ccc1Cl,i,?,i,nt,nt,i
CCc1nnc(NC(=O)c2ccc(OC)cc2OC)s1,?,2.1µM,0.45µM,i,2µM,0.45µM
COc1cc(/C=N/NC(=O)c2cccc([N+](=O)[O-])c2)ccc1O,i,i,i,i,i,i
CCOc1cccc2cc(C(=O)NCc3ccc(C)cc3)c(=N)oc12,i,15.1µM,i,nt,nt,i
CCOc1ccc2nc(SCC(=O)N3CCCCCC3)c(C#N)cc2c1,i,i[2.3 µM],i,i,i,i
COc1ccc(OC)c(NC(=O)CC2C(=O)NCCN2C(=O)C(F)(F)F)c1 (stereo not drawn),nt,i,nt,nt,nt,nt
